According to PubChem BioAssay AID504634 (The Scripps Research Institute Molecular Screening Center, 2011):
In all, about 340,000 compounds went through this assay and about 280 (0.082%) were called active. Rule as the data show it: active = inhibition mostly above about 23% (no sharp cut-off); inactive = mostly below about 18%. Only a selection was taken, and actives are over-represented in it overall.

These compounds were tested against 5-hydroxytryptamine receptor 5A (Homo sapiens) (UniProt P47898) (assay: HTR5A inverse agonists in luminescence cell assay, primary screen, counter-screen for OPRM1-OPRD1 heterodimer inverse agonist project, full-deck HTS (AID 504634;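 also: 0% = cells with DMSO and 100% = no-cell wells with DMSO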)). Settings: HTR5A cell line, inverse agonism, at 9.3 µM, hits give high values.
Sequence of 5-hydroxytryptamine receptor 5A (Homo sapiens) (P47898 whole entry, looked up): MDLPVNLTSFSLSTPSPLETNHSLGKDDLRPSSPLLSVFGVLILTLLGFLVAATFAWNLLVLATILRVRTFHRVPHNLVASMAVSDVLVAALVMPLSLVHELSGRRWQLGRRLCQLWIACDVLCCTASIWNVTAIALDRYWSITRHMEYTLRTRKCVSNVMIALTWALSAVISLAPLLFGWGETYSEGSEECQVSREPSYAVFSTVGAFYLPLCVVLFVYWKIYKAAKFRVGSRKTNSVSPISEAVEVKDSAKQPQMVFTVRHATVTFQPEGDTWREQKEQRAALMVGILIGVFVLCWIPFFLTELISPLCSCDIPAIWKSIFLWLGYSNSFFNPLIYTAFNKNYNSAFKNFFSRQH

Structure (SMILES) | inhibition
O=P(O)(CP(=O)(c1ccccc1)c1ccccc1)c1ccccc1 | 4.79% (inactive)
CC(=O)N1CCN(c2ccc(NCc3ccc(C(C)C)cc3)cc2)CC1 | -28.6% (inactive)
CCc1ccc(OCC(=O)N(Cc2ccccc2)C2CCS(=O)(=O)C2)cc1 (configuration not stated) | 9.5% (inactive)
Cc1c(CNCCc2ccccc2)c(C(=O)O)c(C)n1-c1ccccc1 | 10.6% (inactive)
COc1ccc(/C=N/OCc2ccccc2C#N)c(OC)c1 | -3.2% (inactive)
COCCn1c(SCC(=O)Nc2cc(Cl)ccc2OC)nc2c(c1=O)SC(C)C2 (configuration not stated) | -31.9% (inactive)
NC(=O)c1cc(S(=O)(=O)NCCCc2ccco2)cs1 | 1.79% (inactive)
Cc1sc2ncn(CC(=O)NCCCC(=O)N3CCN(c4ccccc4F)CC3)c(=O)c2c1C | 1.47% (inactive)
O=S(=O)(Nc1ccc(-c2ccc(N3CCOCC3)nn2)cc1)c1cc(Cl)ccc1Cl | -25.2% (inactive)
COc1ccc(-c2nnc(SC(=O)N3c4ccccc4Sc4ccccc43)o2)cc1 | -1.76% (inactive)
CCOc1cc(S(=O)(=O)NCc2ccc3c(c2)OCO3)ccc1F | 18.6% (inactive)
CN1C(CC(=O)Nc2ccc(Br)cc2)c2ccccc2CC1(C)C (configuration not stated) | -2.97% (inactive)
Cc1cc(C)n(-c2ccc3nncn3n2)n1 | 5.02% (inactive)
Cn1cnc(C(F)(F)F)c1-c1ccc([N+](=O)[O-])cc1 | 8.1% (inactive)
CC(C)Cn1cnc2c1c(=O)n(CC(O)c1ccccc1)c(=O)n2CC(C)C (configuration not stated) | -27.9% (inactive)
CCc1ccc(CCC(=O)Nc2ccc(S(N)(=O)=O)cc2)o1 | -4.51% (inactive)
COc1cc(N2CCCC2)c(OC)cc1/C=C(/C#N)c1cccc(Br)c1 | 0.8% (inactive)
Cc1cc(OC(=O)c2ccccc2Cl)ccc1N1C(=O)CCC1=O | 11.2% (inactive)
O=C(NC(=S)Nc1cc(C(F)(F)F)ccc1N1CCOCC1)c1ccc(-c2cccc(Cl)c2)o1 | 12.2% (inactive)
O=c1[nH]nc(Cc2ccccn2)c2ccccc12 | 34.8% (inactive)
O=c1[nH]n2c(=O)c3c([nH]c2c1N=Nc1ccccc1)CCC3 | 17% (inactive)
Cc1ccc2cc(CN(c3ccc(C)c(C)c3)S(C)(=O)=O)c(=O)[nH]c2c1 | -3.96% (inactive)
Cc1c(C(=O)NCCN2C(=O)S/C(=C\c3cccs3)C2=O)cccc1[N+](=O)[O-] | -12.1% (inactive)
CC[C@]1(C(=O)OC)[C@H]2C(=O)N(Cc3ccccc3)C(=O)[C@H]2[C@H]2CN=C(SCc3ccc(Cl)cc3)N21 | 4.46% (inactive)
CCn1c(SCC(=O)N(C)C2CCS(=O)(=O)C2)nnc1-c1cccs1 (configuration not stated) | -22.6% (inactive)
COc1ccc(CNC(=O)C(c2ccc(O)cc2)N(Cc2ccco2)C(=O)c2snc(C(N)=O)c2N)cc1 (configuration not stated) | 3.12% (inactive)
O=[N+]([O-])/C=C/c1ccc2c(ccn2Cc2ccccc2)c1 | 29.1% (inactive)
